Test results reported in PubChem BioAssay (NCATS).
Inconclusive results are not listed. A call without a number means that no potency is given here. The source made the active and inactive calls. The call rests on the fitted dose curve; in most records, active means well fitted curve in the direction sought with a large enough effect; inconclusive means small, poorly fitted or top-dose-only effect, or another doubt; inactive means no such curve, though single readings can be large; an effect the other way counts as inactive or inconclusive.

Columns and labels:
[1] = qHTS to identify inhibitors of the type 1 interferon - major histocompatibility complex class I in skeletal muscle: primary screen against the NCATS Mechanism Interrogation Plate v5.0 (MIPE) Libary (AID 1347411); further: nearly all actives have a fitted effect of over 65% in size
How it was run: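 IFN-beta-driven (4 ng/ml) HLA-B-HiBit expression in CRISPR-tagged C25cl48 myoblasts; compounds 11-pt, 1:3, max 46 uM, 24 hr exposure; lytic NanoLuc complementation luminescence.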

[2] = biological target: Calcium and integrin-binding protein 1 (Homo sapiens) (UniProt Q99828); test: Primary qHTS for Identification of Calcium Integrin Binding Protein 1 (CIB1) Competitor (AID 1508620);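 further: GST tagged CIB1 binding a fluorescein labelled alphaIIb integrin peptide tracer; top concentration of the series differs between compounds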
How it was run: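 Fluorescence polarization competition: CIB1-GST (1 uM final) preincubated with compound 15 min at room temperature, then FITC-labeled alphaIIb peptide (100 nM final) added for another 15 min. Polarization read at Ex 480/Em 540.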

[3] = biological target: Protein phosphatase 1D (Homo sapiens) (UniProt O15297); test: RapidFire Mass Spectrometry qHTS Assay for Modulators of WT P53-Induced Phosphatase 1 (WIP1) (AID 1347424);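 further: amount of dephosphorylated VEPPL-S-QETFS peptide product formed by WIP1; series mostly up to about 63 µM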
How it was run: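 Mass-spectrometric measurement of dephosphorylated peptide after a 5 min room-temperature reaction of 10 nM WIP1 with 2 uM phosphopeptide, following 1 h compound preincubation in 30 mM MgCl2 buffer.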

[4] = biological target: Protein phosphatase 1D (Homo sapiens) (UniProt O15297); test: Rhodamine-PBP qHTS Assay for Modulators of WT P53-Induced Phosphatase 1 (WIP1) (AID 1347425)
How it was run: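 WIP1 (5 nM final) was preincubated with compound for 1 hour at room temperature. It then dephosphorylated 10 uM VEPPL-pS-QETFS peptide in Tris-HCl pH 7.5 with 30 mM MgCl2. Released Pi was detected by 10 uM Rh-PBP fluorescence (ex 525/em 598 nm) read at 1-min intervals for 11 min, as delta f1 - f0.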

[5] = Primary qHTS for inhibitors of La Crosse Virus (LACV) - induced cell death in SH-SY5Y cells (AID 1508616);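 further: top concentration of the series differs between compounds; higher means more rescue of cells from virus-induced death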
How it was run: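 Screening measures cell viability in LACV-infected SH-SY5Y cultures. Compound was added before virus (0.01 MOI), and ATP was detected by luminescence 6 days later.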

Sequence of Calcium and integrin-binding protein 1 (Homo sapiens) (Q99828 whole entry, looked up): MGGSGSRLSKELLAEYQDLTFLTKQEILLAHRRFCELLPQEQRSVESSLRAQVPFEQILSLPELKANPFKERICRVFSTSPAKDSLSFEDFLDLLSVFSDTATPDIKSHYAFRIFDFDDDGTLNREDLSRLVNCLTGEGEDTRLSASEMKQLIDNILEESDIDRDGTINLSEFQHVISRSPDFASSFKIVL
Sequence of Protein phosphatase 1D (Homo sapiens) (O15297 whole entry, looked up): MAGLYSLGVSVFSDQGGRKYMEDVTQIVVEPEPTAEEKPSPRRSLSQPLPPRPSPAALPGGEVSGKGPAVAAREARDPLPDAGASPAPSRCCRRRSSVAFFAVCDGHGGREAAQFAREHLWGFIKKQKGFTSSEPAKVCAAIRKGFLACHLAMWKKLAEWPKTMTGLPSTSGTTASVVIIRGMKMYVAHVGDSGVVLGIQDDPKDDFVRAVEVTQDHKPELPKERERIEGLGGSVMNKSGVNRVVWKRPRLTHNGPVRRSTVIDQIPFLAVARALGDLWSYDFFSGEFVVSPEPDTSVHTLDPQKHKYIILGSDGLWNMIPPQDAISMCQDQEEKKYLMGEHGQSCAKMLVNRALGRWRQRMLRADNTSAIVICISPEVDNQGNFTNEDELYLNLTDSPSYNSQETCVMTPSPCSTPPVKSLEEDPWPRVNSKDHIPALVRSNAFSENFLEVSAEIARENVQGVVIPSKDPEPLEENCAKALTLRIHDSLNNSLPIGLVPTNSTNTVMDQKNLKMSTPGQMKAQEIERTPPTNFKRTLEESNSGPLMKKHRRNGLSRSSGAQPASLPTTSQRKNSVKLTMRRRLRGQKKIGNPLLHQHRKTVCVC

SMILES: CCOc1ccn(-c2ccc(F)cc2)c(=O)c1C(=O)Nc1ccc(Oc2ccnc(N)c2Cl)c(F)c1
- Potency [1]: inactive
- outcome [2]: inactive

SMILES: CC1(C)Cc2c(-c3ccccc3)c(-c3ccc(Cl)cc3)c(CC(=O)O)n2C1
- outcome [2]: inactive

SMILES: C[C@]1(c2nc3c(C(N)=O)cccc3[nH]2)CCCN1
- Potency [1]: inactive
- outcome [2]: inactive

SMILES: O=c1ncn2nc(Sc3ccc(F)cc3F)ccc2c1-c1c(Cl)cccc1Cl
- Potency [1]: inactive
- outcome [2]: inactive

SMILES: Nc1nc2[nH]cc(CCc3ccc(C(=O)N[C@@H](CCC(=O)O)C(=O)O)cc3)c2c(=O)[nH]1
- Potency [1]: inactive
- outcome [2]: inactive

SMILES: CC(=O)NC(C)c1ccc(Oc2ccc(OC(C)C)cc2)cc1 (stereo not given)
- outcome [2]: inactive

SMILES: COc1ccc(CC2=NN3C([C@@H](CCc4ccccc4)[C@@H](C)O)=NC(C)C3C(=O)N2)cc1OC (stereo not given in full)
- Potency [1]: inactive
- outcome [2]: inactive

SMILES: Fc1ccc(Cl)cc1-c1nc(Nc2ccncc2)c2nccnc2n1
- Potency [1]: inactive
- outcome [2]: inactive

SMILES: COc1nc(-c2ccc3c(c2)OCO3)n(-c2ccc(NC(=O)CSc3ccccc3)cc2)n1
- Potency [1]: inactive
- outcome [2]: inactive

SMILES: N#Cc1ccc(C(c2ccc(C#N)cc2)n2cncn2)cc1
- Potency [1]: inactive
- outcome [2]: inactive

SMILES: O=C(Nc1ccc(F)c(C(F)(F)F)c1)Nc1nnc(-c2ccncc2)s1
- Potency [1]: inactive
- outcome [2]: inactive

SMILES: CNCc1ccc(-c2[nH]c3cc(F)cc4c3c2CCNC4=O)cc1
- outcome [2]: inactive

SMILES: CNC(=O)c1ccc(N2C(=S)N(c3ccc(C#N)c(C(F)(F)F)c3)C(=O)C2(C)C)cc1F
- Potency [1]: inactive
- outcome [2]: inactive

SMILES: COc1ccccc1[C@H](c1cccc2ccccc12)[C@@](C)(C#N)C(=O)N1CCC(c2cccc(C(F)(F)F)c2)CC1
- Potency [1]: inactive
- outcome [2]: inactive

SMILES: O=C(O)[C@@H](c1ccc(OCc2ccc3ccccc3n2)cc1)C1CCCC1
- Potency [1]: inactive
- outcome [2]: inactive

SMILES: CC[C@H](Nc1ncnc2nc[nH]c12)c1nc2cccc(F)c2c(=O)n1-c1ccccc1
- Potency [1]: inactive
- outcome [2]: inactive

SMILES: Cc1c(CN2CCN(C(=O)C(C)C)CC2)sc2c(N3CCOCC3)nc(-c3cnc(N)nc3)nc12
- outcome [2]: inactive

SMILES: C#Cc1cccc(Nc2ncnc3cc(OCCOC)c(OCCOC)cc23)c1
- Potency [3]: inactive
- outcome [4]: inactive
- outcome [5]: inactive
- outcome [2]: inactive

SMILES: C[C@@H]1CN(Cc2ccc(F)cc2)[C@@H](C)CN1C(=O)c1cc2c(C(=O)C(=O)N(C)C)cn(C)c2cc1Cl
- Potency [1]: inactive
- outcome [2]: inactive

SMILES: CS(=O)(=O)c1ccc(C(=O)Nc2ccc(Cl)c(-c3ccccn3)c2)c(Cl)c1
- Potency [1]: inactive
- outcome [2]: inactive

SMILES: CS(=O)(=O)Oc1ccc2c(NC(N)=O)c(C(=O)c3ccc(Cl)cc3Cl)oc2c1
- Potency [1]: inactive
- outcome [2]: inactive
